Results on 19 molecules are retold here after PubChem BioAssay (EPA / NIEHS).

Values joined by “and” are separate entries in the source; they are usually repeats but may differ in a detail not shown here. Identical values can stand only once. Active and inactive are the calls of the source. How the source made its calls: active means hit-call score of the fitted dose curve at least 0.9, where 1 is the maximum; inactive means score below 0.9.

The assay in a line: CCTE_Shafer_MEA_dev_spike_duration_mean: CCTE's Neural Network Formation Assay for Mean Spike Duration, Shafer Lab (AID 2284051).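 On AC50: potency for a decrease in mean network spike duration versus DMSO.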 As to the method:
CCTE_Shafer_MEA_dev assay is conducted using Axion Biosystems 48 well microelectrode array (MEA) plates and Maestro recording system. Each well of the MEA plate contains a grid of 16 microelectrodes embedded in the culture surface. Electrically active cells, such as neurons, can be cultured over the electrodes, and electrical activity in these cells can be recorded extracellularly. The spontaneous firing of neurons is captured from each electrode on a microsecond timescale providing both temporally and spatially precise data. […] The CCTE_Shafer_MEA_dev assay uses primary cultures of rat cortical neurons. Recordings are made on days post-plating 5, 7, 9 and 12. As these cultures mature over time, neural networks develop functional activity and form cohesive networks in which electrical activity can be highly coordinated. CCTE_Shafer_MEA_dev_spike_duration_mean is 1 of 19 assay components of the CCTE_Shafer_MEA_dev assay. It measures the average duration of network spikes (temporally-clustered groups of action potential firing across multiple electrodes) during a recording in a microelectrode array (MEA) using Axion Biosystems Maestro 768 channel amplifier with the AxIS adaptive spike detector. To collapse across multiple recordings made on days post-plating 5, 7, 9 and 12, the trapezoidal area-under-the-curve of the component is calculated.Data from the assay component CCTE_Shafer_MEA_dev_spike_duration_mean was analyzed into 1 assay endpoint. This assay endpoint, CCTE_Shafer_MEA_dev_spike_duration_mean, was analyzed in the negative analysis fitting direction relative to DMSO as the negative control and baseline of activity. Using a type of functional reporter, gain or loss-of-signal activity can be used to understand electrical activity.
On the day prior to culture, each well was coated thoroughly with 150 uL of 0.05% polyethyleneimine (PEI, Sigma Cat P3143) in 50 mM HEPES (Sigma Cat H7523) at a pH of 8. The plate was incubated at 37C for one hour. PEI was rinsed out with 500 uL of sterile water three times. Plates were stored at 4C until the day of culture. This culture was plated at a seeding density of 1.5 x 10^5 cells/well on a 48-well MEA plate, prepared as described above. Cells were administered via a 25 uL media/laminin ([…]; Sigma Cat L2020-1MG) drop directly onto the microelectrode array, as adding the cells with the laminin results in better attachment than pre-coating with laminin. After 2 hours, an additional 475 uL of cortical media was added and the cells returned to the incubator. Exposure starts at day 0 of plating and is continued over twelve days of network development until the experiment is terminated. Cells are fed with fresh medium on DIV 5 and 9, following the recordings on those days. The entire volume of media in the well is exchanged and any vehicle or compound treatment is renewed. Complete details are found in OP-NHEERL/ISTD/SBB/TJS/2015-03-r0 (available on request, email shafer.tim@epa.gov). Measurement of the electrical activity is non-invasive, and recordings can be made from the same plate over multiple different days of the culture. In cortical neurons, this allows for the measurement of extracellular action potentials over the period during which networks form in the MEA plate.
Regarding `NNC(=O)c1ccncc1`, the outcome was inactive.

As for `CCN(CC)C(=S)SSC(=S)N(CC)CC`, the half-maximal activity concentration (AC50) was 106 nM (active) and 47.6 nM (active). `OC(Cn1cncn1)(Cn1cncn1)c1ccc(F)cc1F`: the outcome was inactive. Consider `c1ccc2cc3ccccc3cc2c1`, for which the outcome was inactive. For the molecule `NC(=O)N1c2ccccc2C=Cc2ccccc21`, the molecule was classed as inactive. Consider `OCCC(F)(F)C(F)(F)C(F)(F)C(F)(F)F`, for which the molecule was called inactive. Regarding `CC[C@H](C)C(=O)O[C@H]1C[C@H](O)C=C2C=C[C@H](C)[C@H](CC[C@@H](O)C[C@@H](O)CC(=O)O)[C@H]21`, the AC50 was 37 nM (active). As to `CCCC(CCC)C(=O)O`, the result was inactive. Same read-out and setting: in the case of `OC(O)(C(F)C(O)(O)C(F)(F)F)C(F)(F)F` it was “inactive”. With `COc1cc2c(c(OC)c1OC)-c1ccc(OC)c(=O)cc1[C@@H](NC(C)=O)CC2`, the AC50 is 24.8 nM (active).

In the case of `FC(F)(F)COC(OCC(F)(F)F)OCC(F)(F)F`, the call was inactive.

As to `Cn1cc[nH]c1=S`, the outcome was inactive. Turning to `O=C(Cl)C(F)(F)C(F)(F)C(F)(F)C(=O)Cl`, the molecule was called inactive. `c1ccc2c(c1)-c1cccc3c1c-2cc1ccccc13`: the concentration at half-maximal activity (AC50) was 4480 nM (active).

On to `C[C@]12C=CC(=O)C=C1CC[C@H]1[C@@H]3C[C@@H](O)[C@](O)(C(=O)CO)[C@@]3(C)C[C@H](O)[C@@]12F`, for which the molecule was called inactive. On the same count and under the same terms, in the case of `NCC(F)(F)C(F)(F)C(F)(F)C(F)(F)F` it was “inactive”. Take `CCOc1ccc2[nH]cc(C(=O)NCc3ccccc3)c(=O)c2n1`: the molecule was called inactive. Consider `FC(F)(F)C(F)(F)C(F)(F)C(F)(F)C(F)(F)C(F)(F)I`, for which the outcome was inactive. Take `Nc1ccn([C@@H]2O[C@H](CO)[C@@H](O)[C@@H]2O)c(=O)n1`: the AC50 was 145 nM (active) and 889 nM (active).

Broadly, the AC50 is the concentration giving half of the maximal activity seen.
